Source: PubChem (National Center for Advancing Translational Sciences (NCATS))
MARV entry inh = blocks Marburg virus binding to or entry into cells. 300,000 tested, 1.8% active. Marburg virus pseudotyped entry inhibition, cell reporter. Potency, µM (highest dose often 37.8 µM), for the others: at the top dose activity change, negative = inhibition, usual class: inhibitors. AID 540276; calls by dose curve; tested in HEK293 cells
HCV inhibitor = HCV inhibition. Huh7.5.1 HCVcc-Cre infection, luciferase reporter, 44 h. Potency, µM (top dose mostly 41.8 µM), without a hit: top-dose activity change, negative = inhibition, actives largely listed as inhibitors. 340,000 tested, 3.4% active. AID 651820
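Whole-lifecycle infectious HCVcc-Cre system; cells 1,000/well, compound then virus (~0.5 moi) added 4 h after plating, 44 h culture. Luciferase read 15 sec following 15 min substrate incubation, room temp.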
FMDV inh = antivirals against foot and mouth disease virus | FMDV antiviral cell-based qHTS | Potency, µM (highest dose often 57.9 µM), for the others: at the top dose activity change, negative = inhibition, usual class: inhibitors | 410,000 tested, 1.2% active | AID 1159524; calls by dose curve; tested in HEK293T cells; note: read-out not given here; nearly all actives have a fitted effect of over 45% in size
LASV entry inh = Lassa virus entry inhibition; Lassa virus pseudotype entry inhibition, cell reporter; Potency, µM (highest dose often 37.9 µM), for the others: at the highest dose activity change, negative = inhibition, most hits filed as inhibitors; AID 540256; 300,000 tested, 1.2% active; calls by dose curve; tested in HEK293 cells; note: nearly all actives have a fitted effect of over 50% in size
Sm TGR block = blocks Schistosoma mansoni thioredoxin glutathione reductase. Q962Y6. purified TGR, DTNB reduction, TNB absorbance 405 nm. Potency, µM (series often up to 114 µM), without a hit: at the highest dose activity change, negative = inhibition, actives largely listed as inhibitors. 360,000 tested, 3% active. AID 485364; note: nearly all actives have a fitted effect of over 60% in size
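First, TGR (20 nM dispensed) and NADPH were mixed with compound. Second, a 15 min room-temperature incubation followed. Third, further NADPH and then DTNB were added to start the reaction. Finally, TNB absorbance was monitored kinetically.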
RE007 growth inh = less growth of the S. pombe RE007 Vpr strain; Potency, µM (doses to about 92.2 µM), inactives show at the top dose activity change, negative = less growth, most hits filed as inhibitors; AID 651644; S. pombe RE007 Vpr strain, BacTiter-Glo ATP luminescence, 24 h; 360,000 tested, 0.21% active; active = well fitted falling curve with a large enough effect; inconclusive = small, poorly fitted or top-dose-only effect; inactive = no such curve, though single readings can be large or run the other way; note: nearly all actives have a fitted effect of over 50% in size
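Fission yeast strain RE007, carrying one chromosomally integrated HIV-1 vpr copy, was seeded at OD 0.01 in PMG+AL medium with 23 nL pinned compound. After 24 h at 30 °C and 99% humidity, viability was read by BacTiter-Glo luminescence.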
An asterisk follows results filed as active; ? = inconclusive; / = no result given; [ ] = remark or other dose. Shown are actives, neighbours in structure and some others; about 7.2% of the full set was active somewhere. Unless noted, calls come from the whole dose curve; as a rule, active = well fitted curve in the direction sought with a large enough effect; inconclusive = small, poorly fitted or top-dose-only effect, or another doubt; inactive = no such curve, though single readings can be large; an effect the other way counts as inactive or inconclusive. % is set by controls: 0 for no effect and ±100 for the full control effect; potency is the fitted concentration of half-maximal effect.

SMILES	MARV entry inh	HCV inhibitor	FMDV inh	LASV entry inh	Sm TGR block	RE007 growth inh
CCc1ccccc1NC(=O)C1CCCN(C(=O)c2cnn(-c3ccccc3)c2-n2cccc2)C1 (centres undefined)	?	/	1%	-11%[46.1 µM]	3%	/
CC(=O)C1=C(C)N(Cc2ccccc2)C(=O)NC1c1cccc(C(F)(F)F)c1 (centres undefined)	-7%[14.2 µM]	/	/	/	/	/
Cc1ccc(NC(=O)c2ccc(CN3CCc4ccccc4C3)cc2)cc1	?	?	8%	?	8%	-12%
Cc1cc(NC(=O)CSc2nc(-c3ccccc3C)nc3c2c(=O)n(C)c(=O)n3C)no1	/	/	-3%	6%[46.1 µM]	-23%	/
COc1cccc(NC(=O)N2CCN(c3nc(-c4cccc(OC)c4)cs3)CC2)c1	/	11µM*	32µM*	/	6%	-3%
Cc1cc(S(=O)(=O)NCC(c2ccco2)S(=O)(=O)c2cccs2)ccc1F (centres undefined)	/	/	70%	0%[46.1 µM]	?	/
CC(=O)Nc1ccc2c(=O)n(-c3ccccc3)sc2c1	/	/	14%	/	/	12%
CCN(CC)C(=O)CSc1nnc2[nH]c(=O)cc(C)n12	/	/	0%	-6%[46.1 µM]	8%	/
COc1ccc2cc3cc(C(=O)Nc4cc(OC)c(OC)c(OC)c4)oc3nc2c1	-30%	?	?	?	8%	-10%
CN=c1scc(-c2ccccc2F)n1/N=C/c1ccc[nH]1	1µM*	-26%	126µM*	?	-14%	?
Cc1oc(-c2ccccc2F)nc1CS(=O)CC(=O)NC1CC1 (centres undefined)	7%[46.1 µM]	12%	4%	15%[46.1 µM]	?	-9%
COc1cc2c(cc1OC)C(c1c[nH]c3ccccc13)NCC2 (centres undefined)	/	/	-25%	/	/	/
O=[N+]([O-])c1ccc(C[n+]2c(-c3ccccc3)cc(-c3ccccc3)cc2-c2ccccc2)cc1	/	10µM*	-23%	/	-4%	-14%
O=C1NC[C@H](Cc2ccccc2)N(CC2CCN(CCC34CC5CC(CC(C5)C3)C4)CC2)C1=O	/	-4%	-15%	/	/	0%
COc1ccc(-c2c[n+](CC(=O)OC3CC(C)CCC3C(C)C)c3n2CCC3)cc1 (centres undefined)	/	?	13µM*	/	3%	-4%
C[C@H](NS(=O)(=O)OCC(Cl)(Cl)Cl)C1CC1c1ccccc1 (some centres undefined)	/	30%[8.37 µM]	-4%	/	-15%	0%
COc1cc2c(cc1NC(=O)COc1ccccc1OC)oc1ccccc12	-25%	?	2%	1%	2%	2%
CCCCC(O)(CCCC)C(=O)N/N=C(\C)c1ccc(Cl)cc1	11µM*	-18%	-23%	-44%[46.1 µM]	0%	-3%
N#CC(C#N)=C1c2cc(S(N)(=O)=O)ccc2-c2ccc(S(N)(=O)=O)cc21	/	-2%	25µM*	/	4.5µM*	-24%
Cc1cc(C(=O)CN2CCCCC2)c(C)n1-c1ccc(F)cc1	?	-26%	14%	-11%	-3%	1%
Cc1ccccc1/C=N/Nc1nc2ccccc2[nH]1	-27%[46.1 µM]	-24%	20%	?	-3%	-27%
O=C(Nc1nc2cc3c(cc2s1)OCCO3)C1CCCCC1	?	?	?	10µM*	1%	-18%
CC1(C)NC(=O)N(C[C@@H](O)Cn2nnc3ccccc32)C1=O	-13%[46.1 µM]	/	/	/	/	/
Nc1ccc2ccc3cccc[n+]3c2c1	-14%[46.1 µM]	7.1µM*	-9%	-10%[46.1 µM]	32µM*	-1%
O=C(N/N=C\c1ccc(Br)o1)C1COc2ccccc2O1 (centres undefined)	9%	18%	-24%	0%	/	-11%
SMILES	MARV entry inh	HCV inhibitor	FMDV inh	LASV entry inh	Sm TGR block	RE007 growth inh
COc1ccc(OCC(O)Cn2c(=N)n(CCN3CCCCC3)c3ccccc32)cc1 (centres undefined)	?	?	-27%	?	-9%	?
COc1ccc2cc3cc(C(=O)Nc4ccc5c(c4)OCCO5)oc3nc2c1	?	11µM*	-26%	?	7%	-1%
O=C(CSc1nnc(-c2cccs2)n1Cc1ccco1)Nc1ccc2c(c1)OCO2	-16%	-18%	-20%	5%	-9%	15%
Cc1ccc(Nc2ncc(C(=O)NCCCN3CCN(C)CC3)c3ccccc23)cc1Cl	?	10µM*	-29%	?	0%	-14%
CCOc1ccc(C(=O)NCC(c2ccco2)S(=O)(=O)c2cccs2)cc1 (centres undefined)	/	/	9%	15%[46.1 µM]	5.6µM*	/
COc1ccccc1CCNC(=O)C(=O)NCC(c1ccco1)S(=O)(=O)c1ccc(C)cc1 (centres undefined)	/	/	-24%	9%[46.1 µM]	14µM*	/
